Measured values from PubChem BioAssay (NCATS).
Several values for one entry are separate records, joined by “and”; a condition that tells them apart may be missing. Equal entries are not always repeated. A number with no mark means an inactive call. Results filed as inconclusive are left out. A call without a number means that no potency is given here. Activity calls are given as the source filed them. Unless noted, calls follow the shape of the dose curve; as a rule, active = well fitted curve in the direction sought with a large enough effect; inconclusive = small, poorly fitted or top-dose-only effect, or another doubt; inactive = no such curve, though single readings can be large; an effect the other way counts as inactive or inconclusive.

Experiments:
[1] = Cell Viability - NIH 3T3 (AID 541); conditions: NIH 3T3 cell viability, qHTS; activity change, negative = cytotoxicity: at 92.2 µM (top of the series);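 also: cells exposed to compound for 40 hours; nearly all actives have a fitted effect of over 25% in size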
Summary of the method: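 qHTS format; 40 hr compound exposure, 37 °C; CellTiter-Glo luminescence (cellular ATP) read-out after 20 min at RT. Decrease in ATP = cytotoxicity; AC50 from standard Hill fit.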

[2] = Cell Viability - HUV-EC-C (AID 542);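 also: cells exposed to compound for 40 hours; nearly all actives have a fitted effect of over 35% in size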
Summary of the method: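 Luminescent ATP read-out (CellTiter-Glo, 20 min room temperature) after 40 hr compound treatment of HUV-EC-C cells at 37 °C. Concentration-response data fitted with the standard Hill equation to give AC50; tamoxifen and doxorubicin served as positive controls.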

[3] = Cellular Toxicity (caspase-3) HUV-EC-C (AID 656)
Summary of the method: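 Luminescent Caspase-Glo 3/7 readout after 16 h, 37 °C compound exposure of HUV-EC-C endothelial cells, 1000 per well, complete medium. AC50 derived by Hill fitting, with DMSO as baseline and 100 uM tamoxifen as full activation.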

[4] = Cellular Toxicity (caspase-3) H-4-II-E (AID 663); conditions: Potency: caspase-3 activation;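 also: cells exposed to compound for 16 hr before readout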
Summary of the method: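 H-4-II-E rat hepatoma, 1500 cells/well, 5 hr settle at 37 °C; compound 16 hr, 37 °C, complete medium; Caspase-Glo 3/7, 20 min RT; luminescence. DMSO = 0%, 100 uM tamoxifen = 100%; Hill-equation AC50.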

[5] = Cellular Toxicity (caspase-3) N2a (AID 665);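 also: compound exposure lasted 16 h at 37 °C before readout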
Summary of the method: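 Luminescent Caspase-Glo 3/7 readout in N2a mouse neuroblastoma cells after 16 h compound exposure at 37 °C. Signal scaled to DMSO (basal) and 10 uM staurosporine (100%). Concentration-response fitted with Hill equation for AC50.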

[6] = Cellular Toxicity (caspase-3) NIH 3T3 (AID 666)
Summary of the method: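 NIH 3T3, 1000 cells/well, 5 hr settle then 16 hr compound at 37°C; Caspase-Glo 3/7, 20 min RT, luminescence. DMSO = basal, 100 uM tamoxifen = 100%. Hill-equation AC50, qHTS.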

[7] = biological target: Cytochrome P450 3A4 (Homo sapiens) (UniProt P08684); test: qHTS Assay for Inhibitors and Substrates of Cytochrome P450 3A4 (AID 884); also: nearly all actives have a fitted effect of over 50% in size
Summary of the method: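 Luminescent readout of luciferin produced by CYP3A4 (20 nM) dealkylation of Luciferin-PPXE, 25 uM (its KM). NADPH-driven reaction ran 60 min at RT after 10 min compound preincubation; data scaled to 57 uM ketoconazole as 100% inhibition.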

[8] = MultiTox-Fluor Cytotoxicity Assay - LYMP1-003 - Dead Cells (AID 961); also: nearly all actives have a fitted effect of over 70% in size; also: potency is read from the fitted curve at half-maximal effect
Summary of the method: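 Dead-cell protease release, detected as bis-AAF-R110 fluorescence at 485/520 nm, was measured in LYMP1-003 cells after 16 h compound treatment at 37 C. AC50 values came from Hill-modeled qHTS curves normalized to DMSO (0%) and 15 uM tetraoctylammonium bromide (100%).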

[9] = MultiTox-Fluor Cytotoxicity Assay - LYMP1-003 - Live Cells (AID 962);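 also: cells exposed to compound for 16 hours at 37 °C; cytotoxic hits lower the live-cell protease signal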
Summary of the method: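 Readout: live-cell fluorescence (Ex/Em=405/510) from GF-AFC cleavage after 60 min MultiTox-Fluor reagent at room temperature. Lymphoblastoid LYMP1-003 cells, 16 hr compound treatment, 37 C. Concentration-response fitted to standard Hill equation for AC50.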

[10] = biological target: Glucocorticoid receptor (Homo sapiens) (UniProt P04150); test: qHTS assay for small molecule antagonists of glucocorticoid receptor signaling (AID 588533; active = well fitted inhibition curve with a large enough effect in the signal ratio, with a control signal flat, not every such curve was filed as active; the % refers to the signal ratio)
Summary of the method: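 Antagonist-mode qHTS: compound titrations added to GRE-bla HeLa cells, then dexamethasone 2 nM final; 18 h, 37 C. CCF4 FRET fluorescence normalized to dexamethasone and DMSO; IC50 from Hill fit.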

[11] = biological target: Vitamin D3 receptor (Homo sapiens) (UniProt P11473); test: qHTS assay for small molecule antagonists of vitamin D receptor signaling (AID 588541; calls by dose curve;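 also: receptor activated by calcitriol during compound treatment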)
Summary of the method: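 VDR-UAS-bla HEK293T cells in 2% charcoal-stripped FBS were stimulated with 1-alpha,25-dihydroxyvitamin D3 (3 nM final) plus compound for 16 h at 37 C. The beta-lactamase CCF4 readout was normalized to 50 nM agonist and DMSO, and Hill fits gave IC50.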

[12] = qHTS assay for small molecule agonists of the antioxidant response element (ARE) signaling pathway (AID 651741; active = well fitted activation curve with a large enough effect in the signal ratio; the % refers to the signal ratio; also: potency is read from the fitted curve at half-maximal effect)
Summary of the method: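 HepG2 ARE-bla reporter cells, 2,000/well; 5 h settle at 37 C/5% CO2; compound pin transfer (23 nL, DMSO); 16 h at 37 C; LiveBLAzer B/G FRET substrate, 2 h RT; fluorescence intensity read.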

[13] = qHTS assay for small molecule activators of the nuclear factor-kappa B (NF-kB) signaling pathway (AID 651749; active = well fitted activation curve with a large enough effect in the signal ratio; the % refers to the signal ratio); conditions: NF-kB-bla ME-180 cells, beta-lactamase FRET ratio, 16 h; hits give high values
Summary of the method: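 NF-kB-bla ME-180 cells, 2,000/well; 23 nL compound or DMSO pinned; 16 hr, 37C/5% CO2; beta-lactamase FRET read-out.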

[14] = biological target: Nuclear receptor ROR-gamma (Homo sapiens) (UniProt P51449); test: qHTS assay for small molecule antagonists of the retinoid-related orphan receptor gamma (ROR-gamma) signaling pathway (AID 651802); also: nearly all actives have a fitted effect of over 60% in size; also: potency is read from the fitted curve at half-maximal effect
Summary of the method: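 Luciferase read-out: ONE-Glo luminescence after 30 min at room temperature, following 16hr doxycycline induction at 37C, 5% CO2 of CHO cells with TET-inducible ROR and RORE-LUC reporter; decreased luminescence = reduced reporter activity.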

[15] = qHTS assay for small molecule activators of the human pregnane X receptor (PXR) signaling pathway (AID 720659; call rule not given here)
[16] = Cell Viability - LYMP2-003 (AID 965);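 also: cells exposed to compounds for 24 h before reading; nearly all actives have a fitted effect of over 50% in size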
Summary of the method: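 CellTiter-Glo luminescence quantified ATP loss after 24 h compound treatment of LYMP2-003 lymphoblastoid cells at 37 C. Titration series were fitted with the standard Hill equation to give AC50.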

[17] = biological target: Estrogen receptor (Homo sapiens) (UniProt P03372); test: qHTS assay for small molecule antagonists of estrogen receptor alpha signaling (AID 588513; active = well fitted curve in the direction sought with a large enough effect in the signal ratio, with a control signal flat, not every such curve was filed as active; the % refers to the signal ratio)
Summary of the method: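 Antagonist mode: inhibition of 0.5 nM 17-beta-estradiol-driven beta-lactamase reporter in HEK 293 ER-alpha-UAS-bla cells, 18 h at 37C, CCF4 readout after 2 h at RT. Normalised to estradiol and DMSO; titration fitted to Hill.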

[18] = biological target: Estrogen receptor (Homo sapiens) (UniProt P03372); test: qHTS assay for small molecule agonists of estrogen receptor alpha signaling (AID 588514; calls by dose curve; also: nearly all actives have a fitted effect of over 70% in size)
Summary of the method: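 Read-out: CCF4 fluorescence from a beta-lactamase reporter in ER-alpha-UAS-bla HEK 293 cells after 18 hrs of compound exposure at 37 C. Normalized to 20 nM 17-beta-estradiol (100%) and DMSO (0%).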

[19] = qHTS assay for cell viability of HEK293 cells (AID 743288); conditions: ATP luminescence (CellTiter-Glo), 18 h; max response: hits give low values; also: nearly all actives have a fitted effect of over 50% in size
Summary of the method: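 Readout is luciferase-coupled ATP content (CellTiter-Glo luminescence, 30 min room temperature) as a measure of metabolically competent cells. Parental HEK293 cells were plated 5 h or more before compound addition, then treated 18 h at 37 C.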

[20] = qHTS assay for small molecule agonists of the antioxidant response element (ARE) signaling pathway measured by Nrf2-dependant transcriptional activity - cell viability counter screen (AID 720653; active = well fitted curve in the direction sought with a large enough effect in the repeat runs; an effect the other way counts as inactive or inconclusive); conditions: ARE-bla HepG2 viability, CellTiter-Glo ATP luminescence, 16 h; max response: hits give low values
Summary of the method: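 ARE-bla HepG2 cells treated with compounds for 16 h at 37C; this counter screen measures viability as intracellular ATP by CellTiter-Glo luminescence after 30 min at room temperature.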

Sequence of Cytochrome P450 3A4 (Homo sapiens) (P08684 whole entry, looked up): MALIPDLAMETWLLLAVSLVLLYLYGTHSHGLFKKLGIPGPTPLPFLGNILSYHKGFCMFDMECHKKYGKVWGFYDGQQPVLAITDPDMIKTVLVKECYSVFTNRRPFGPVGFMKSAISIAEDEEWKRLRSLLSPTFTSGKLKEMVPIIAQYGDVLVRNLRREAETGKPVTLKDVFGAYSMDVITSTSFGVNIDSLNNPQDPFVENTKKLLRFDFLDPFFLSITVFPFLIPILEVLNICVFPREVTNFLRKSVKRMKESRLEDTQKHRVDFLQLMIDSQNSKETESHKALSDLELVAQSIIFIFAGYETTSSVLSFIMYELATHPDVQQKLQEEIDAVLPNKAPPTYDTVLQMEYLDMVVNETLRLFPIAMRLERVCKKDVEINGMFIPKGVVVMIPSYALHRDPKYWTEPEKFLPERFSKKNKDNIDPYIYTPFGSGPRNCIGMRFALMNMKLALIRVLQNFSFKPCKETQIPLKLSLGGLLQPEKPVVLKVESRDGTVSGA
Sequence of Glucocorticoid receptor (Homo sapiens) (P04150 whole entry, looked up): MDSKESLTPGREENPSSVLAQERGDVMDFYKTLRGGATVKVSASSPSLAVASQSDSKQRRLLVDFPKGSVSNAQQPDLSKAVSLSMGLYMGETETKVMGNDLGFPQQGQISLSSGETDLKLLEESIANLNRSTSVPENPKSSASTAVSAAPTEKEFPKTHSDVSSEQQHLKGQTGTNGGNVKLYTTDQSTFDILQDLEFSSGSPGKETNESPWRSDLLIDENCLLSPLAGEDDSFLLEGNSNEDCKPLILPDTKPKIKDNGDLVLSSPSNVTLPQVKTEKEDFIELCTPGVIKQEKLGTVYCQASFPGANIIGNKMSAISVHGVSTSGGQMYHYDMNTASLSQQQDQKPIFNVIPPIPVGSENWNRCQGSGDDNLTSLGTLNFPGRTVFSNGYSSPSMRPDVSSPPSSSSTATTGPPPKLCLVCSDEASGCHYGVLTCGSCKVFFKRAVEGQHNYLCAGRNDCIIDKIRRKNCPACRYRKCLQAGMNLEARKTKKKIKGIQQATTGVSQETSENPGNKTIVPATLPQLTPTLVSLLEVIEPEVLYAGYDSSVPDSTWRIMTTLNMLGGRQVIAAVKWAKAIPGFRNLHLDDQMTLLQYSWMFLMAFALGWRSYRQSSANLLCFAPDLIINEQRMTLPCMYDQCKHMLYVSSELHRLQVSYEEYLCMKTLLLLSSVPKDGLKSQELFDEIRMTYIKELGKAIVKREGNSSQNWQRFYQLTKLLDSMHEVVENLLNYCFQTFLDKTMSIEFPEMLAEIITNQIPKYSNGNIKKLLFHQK
Sequence of Nuclear receptor ROR-gamma (Homo sapiens) (P51449 whole entry, looked up): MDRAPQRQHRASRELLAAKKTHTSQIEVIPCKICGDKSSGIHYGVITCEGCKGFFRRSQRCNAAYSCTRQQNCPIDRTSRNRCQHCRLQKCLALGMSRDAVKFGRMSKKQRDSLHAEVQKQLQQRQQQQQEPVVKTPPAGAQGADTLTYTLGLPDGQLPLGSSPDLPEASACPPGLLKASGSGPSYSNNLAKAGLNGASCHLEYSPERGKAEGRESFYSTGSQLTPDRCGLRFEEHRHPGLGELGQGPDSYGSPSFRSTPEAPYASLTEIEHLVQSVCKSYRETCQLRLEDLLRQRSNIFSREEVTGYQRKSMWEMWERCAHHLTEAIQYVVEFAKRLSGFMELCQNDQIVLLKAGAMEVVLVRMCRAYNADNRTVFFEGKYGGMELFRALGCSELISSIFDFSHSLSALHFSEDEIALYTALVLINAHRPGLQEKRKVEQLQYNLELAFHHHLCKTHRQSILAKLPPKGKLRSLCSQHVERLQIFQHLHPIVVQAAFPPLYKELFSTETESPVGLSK
Sequence of Estrogen receptor (Homo sapiens) (P03372 whole entry, looked up): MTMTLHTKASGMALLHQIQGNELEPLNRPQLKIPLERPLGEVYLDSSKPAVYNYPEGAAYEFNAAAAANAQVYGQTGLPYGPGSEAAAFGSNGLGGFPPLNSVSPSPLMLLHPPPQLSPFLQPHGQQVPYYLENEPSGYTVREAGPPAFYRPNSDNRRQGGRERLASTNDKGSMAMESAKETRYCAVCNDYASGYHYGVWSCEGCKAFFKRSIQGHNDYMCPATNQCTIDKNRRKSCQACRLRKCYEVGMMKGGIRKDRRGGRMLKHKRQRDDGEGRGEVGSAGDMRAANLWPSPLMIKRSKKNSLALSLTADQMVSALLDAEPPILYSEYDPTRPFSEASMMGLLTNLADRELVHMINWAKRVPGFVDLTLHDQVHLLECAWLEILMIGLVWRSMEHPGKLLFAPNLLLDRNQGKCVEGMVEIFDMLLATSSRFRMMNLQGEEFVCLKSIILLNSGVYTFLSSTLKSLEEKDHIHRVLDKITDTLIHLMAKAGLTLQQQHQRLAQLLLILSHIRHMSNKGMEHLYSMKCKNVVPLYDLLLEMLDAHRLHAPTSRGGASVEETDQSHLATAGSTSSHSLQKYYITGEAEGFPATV
Sequence of Vitamin D3 receptor (Homo sapiens) (P11473 whole entry, looked up): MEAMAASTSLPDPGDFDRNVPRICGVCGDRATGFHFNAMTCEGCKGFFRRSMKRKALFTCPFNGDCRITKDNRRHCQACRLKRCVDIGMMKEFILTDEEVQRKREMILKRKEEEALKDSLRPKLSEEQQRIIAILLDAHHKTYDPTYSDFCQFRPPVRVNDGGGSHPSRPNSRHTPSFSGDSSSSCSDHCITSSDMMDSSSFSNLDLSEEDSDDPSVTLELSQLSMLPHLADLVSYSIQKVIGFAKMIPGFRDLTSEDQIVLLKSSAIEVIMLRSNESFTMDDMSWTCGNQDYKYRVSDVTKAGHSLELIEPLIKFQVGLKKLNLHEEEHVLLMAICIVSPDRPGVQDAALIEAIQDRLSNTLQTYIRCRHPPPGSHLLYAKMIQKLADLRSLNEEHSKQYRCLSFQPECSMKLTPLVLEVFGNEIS

Compound | activity change, negative = cytotoxicity [1] | Potency [2] | Potency [3] | Potency [4] | outcome [5] | outcome [6] | Potency [7] | Potency [8] | Potency [9] | Potency [10] | Potency [11] | Potency [12] | activation [13] | Potency [14] | outcome [15] | Potency [16] | outcome [17] | Potency [18] | max response [19] | max response [20]
Brc1ccc(-c2ccccc2)cc1 | -9.21% | inactive | inactive | inactive | inactive | inactive | inactive | inactive | inactive | inactive | inactive | inactive | 2.79% | inactive | inactive |  |  |  |  | 
CC(C)S | -8.42% | inactive | inactive | inactive |  | inactive | inactive | inactive | inactive | inactive | inactive |  | -0.169% |  | inactive | inactive | inactive | inactive | -8.12% | 
Oc1c(Cl)cc(Cl)c(Cl)c1Cl | -2.17% | inactive | inactive | inactive |  | inactive | inactive | inactive | inactive | inactive | inactive | 33.5 µM (active) | -0.537% and 2.41% | 33.5 µM (active) |  | inactive |  |  | -22.8% and -1.71% | -1.59% and 6.5%
Brc1cc(Br)c(Oc2cc(Br)c(Br)cc2Br)cc1Br | -6.22% | inactive | inactive |  | inactive | inactive | inactive |  |  |  | inactive |  | 3.12% |  | inactive | inactive | inactive |  | -23.2% | 
C=C(C#N)C(=O)OCC | -117% (active) | inactive |  | inactive | inactive |  | inactive | inactive | inactive | inactive |  | inactive | -1.44% | inactive | inactive |  |  |  | -12.8% | -14.3%
CCCCC(CC)COC(=O)COc1ccc(Cl)cc1Cl (stereo unspecified) | 0.559% |  | inactive | inactive | inactive |  | inactive | inactive |  | inactive | inactive |  |  |  | inactive |  | inactive | inactive |  | 
CCCCCCN | -9.38% | inactive | inactive |  |  |  | inactive |  | inactive |  | inactive |  | -0.245% | inactive | inactive |  | inactive | inactive | -3.69% | -8.85%
Nc1ccccc1O | -130% (active) | inactive | inactive | inactive | inactive | inactive | inactive | 10 µM (active) |  |  | inactive | 13.3 µM (active) |  |  |  |  | inactive | inactive | -3.09% | 
c1c[nH]cn1 | -10% | inactive | inactive |  | inactive | inactive | inactive | inactive | inactive | inactive | inactive | inactive | 0.0227% |  | inactive |  | inactive | inactive |  | -2.06%
Cc1ccc2ccc3cccc4ccc1c2c34 | -8.7% |  | inactive | inactive |  |  |  | inactive | inactive | inactive |  | 59.6 µM (active) | -0.92% |  | inactive |  | inactive | inactive |  | 
O=[N+]([O-])c1ccc(F)cc1F |  | inactive | inactive |  | inactive | inactive | inactive | inactive | inactive |  | inactive | inactive | 0.374% | inactive | inactive | inactive | inactive | inactive |  | 
COc1ccc(C(=O)Nc2ccccc2)cc1[N+](=O)[O-] |  | inactive | inactive | inactive | inactive |  |  |  |  | inactive | inactive |  | 1.42% | inactive |  | inactive | inactive |  | -5.07% | 0.739%
O=C1OC(=O)c2ccccc21 |  | inactive | inactive | inactive |  |  | inactive | inactive | inactive | inactive | inactive | inactive | 0.114% |  | inactive | inactive | inactive | inactive |  | -7.68%
Brc1cc(Oc2cc(Br)c(Br)c(Br)c2Br)c(Br)c(Br)c1Br |  | inactive | inactive |  |  | inactive | inactive | inactive | inactive | inactive |  | inactive | 2.9% and 0.823% | inactive |  | inactive |  |  |  | 
CCCCOC(=O)COc1ccc(Cl)cc1Cl | 1.3% | inactive | inactive |  | inactive | inactive | inactive | inactive |  |  | inactive | inactive | 1.36% and -1.12% | inactive | inactive | inactive |  |  | -2.46% and -7.81% | -6.14% and -13.6%
c1ccncc1 | -13.1% | inactive | inactive |  | inactive | inactive | inactive |  | inactive |  | inactive | inactive | 0.644% | inactive | inactive |  | inactive | inactive | 1.01% | -7.78%
